Screening results deposited in PubChem by National Center for Advancing Translational Sciences (NCATS).
Compounds with a hit are over-represented: about 9.3% of the library has one in this group of screens.
SMN2 splice enh – qHTS Assay for Enhancers of SMN2 Splice Variant Expression | HEK293 SMN2-luciferase splicing reporter, luminescence, 30-36 h | Potency, µM (titrated, usually from 46.1 µM), for inactives: at the highest dose activity change, positive = activation, most hits filed as activators | 210,000 compounds, 2.8% hits | AID 1458, 2008; also: % of control where 0% means no effect; nearly all actives have a fitted effect of over 55% in size
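HEK293 cells carry an SMN2 […]–luciferase reporter in which exon 7 inclusion puts luciferase in frame. Cells were plated 10-12 h before compound addition, then incubated 30-36 h at 37C. ONE-Glo luminescence was read; sodium butyrate at 4.5 mM final served as control.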
FLuc modulator – qHTS profiling assay for firefly luciferase inhibitor/activator using purifed enzyme and Km concentrations of substrates (counterscreen for miR-21 project); purified FLuc, Km substrates, luminescence inhibition; 360,000 compounds, 6.9% hits; Potency, µM (doses to about 57.5 µM), without a hit: at the highest dose activity change, negative = inhibition, actives largely listed as inhibitors; Luciferin 4-monooxygenase (Photinus pyralis), P08659;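 also: plate controls were vehicle for no effect and reference inhibitor for full effect; nearly all actives have a fitted effect of over 55% in size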
Target sequence (P08659 whole entry, looked up): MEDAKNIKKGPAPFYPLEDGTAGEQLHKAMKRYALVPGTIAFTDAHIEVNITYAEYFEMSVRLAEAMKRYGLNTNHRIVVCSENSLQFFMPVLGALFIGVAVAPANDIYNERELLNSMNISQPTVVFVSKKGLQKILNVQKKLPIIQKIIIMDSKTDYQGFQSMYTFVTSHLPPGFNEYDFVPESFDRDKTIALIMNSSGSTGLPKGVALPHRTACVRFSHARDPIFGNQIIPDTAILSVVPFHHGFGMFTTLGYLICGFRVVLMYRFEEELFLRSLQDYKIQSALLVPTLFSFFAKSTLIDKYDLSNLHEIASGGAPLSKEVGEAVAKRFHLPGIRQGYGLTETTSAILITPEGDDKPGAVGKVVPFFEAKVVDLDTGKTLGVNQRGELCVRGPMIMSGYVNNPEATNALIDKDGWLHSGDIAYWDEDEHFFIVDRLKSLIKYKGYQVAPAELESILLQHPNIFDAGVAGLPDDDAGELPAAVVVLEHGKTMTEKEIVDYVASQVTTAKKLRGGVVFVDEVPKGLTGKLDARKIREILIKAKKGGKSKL
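Purified P. pyralis luciferase, 10 nM final, with Km-level 10 uM D-luciferin and 10 uM ATP in 50 mM Tris acetate pH 7.5, 10 mM Mg acetate, 0.01% Tween-20, 0.05% BSA; 6-point qHTS titration about 60 µM downward; luminescence read.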
Rab9 prom act – qHTS Assay for Rab9 Promoter Activators; Huh7 Rab9 promoter-luciferase reporter, luminescence, 24 h; Potency, µM (doses to about 9.22 µM), for the others: top-dose activation, negative = inhibition, usual class: activators; 320,000 compounds, 2.8% hits; AID 485297, 2010; also: % of control where 0% means no effect; nearly all actives have a fitted effect of over 60% in size
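Huh7 reporter line, Rab9 promoter upstream of luciferase. Compound exposure 24 h at 37 °C in reduced-serum medium with 10% FBS. Read-out: luminescence.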
ELG1 genotox – qHTS screen for small molecules that induce genotoxicity in human embryonic kidney (HEK293T) cells expressing luciferase-tagged ELG1; HEK293T ELG1-luciferase reporter, luminescence, 16 h; Potency, µM (highest dose often 46 µM), for inactives: at the highest dose activity change, positive = activation, most hits filed as activators; 330,000 compounds, 1.3% hits; AID 504466, 2011; also: % of control where 0% means no effect; nearly all actives have a fitted effect of over 60% in size
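Step 1: seed 2,000 HEK293T ELG1-luciferase cells per well. Step 2: add compound or DMSO, incubate 16 hr at 37 °C. Step 3: ONE-Glo, 30 min at room temperature, read luminescence.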
NPC1 promoter act – qHTS Assay for NPC1 Promoter Activators. Potency, µM (titrated, usually from 9.22 µM), for the others: at the highest dose activation, most hits filed as activators. AID 485313, 2010. Huh7 NPC1 promoter luciferase reporter, 24 h. 320,000 compounds, 2.4% hits; also: % of control where 0% means no effect; nearly all actives have a fitted effect of over 60% in size
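Huh7 cells stably carrying NPC1 promoter–luciferase, plated in Opti-MEM with 10% FBS for 2 h, were exposed to compound in DMSO for 24 h at 37 °C; luciferase reagent was added for 10 min and luminescence read.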
ELG1 repair inh – qHTS screen for small molecules that inhibit ELG1-dependent DNA repair in human embryonic kidney (HEK293T) cells expressing luciferase-tagged ELG1; HEK293T ELG1-luciferase reporter, luminescence, 16 h; DNA damage induced by 5-fluorouridine; Potency, µM (titrated, usually from 46.1 µM), inactives show at the highest dose activity change, negative = inhibition, hits mostly inhibitors; 330,000 compounds, 2.3% hits; also: % is scaled to controls: 0 for no effect and ±100 for the full control effect; nearly all actives have a fitted effect of over 55% in size
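5-Fluorouridine DNA damage + compound/DMSO, 2,000 cells/well, 16 h, 37 °C/5% CO2. ONE-Glo, 30 min RT, luminescence. Readout = decrease in reporter signal.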
The depositor's hits bear a star; ? = inconclusive; . = no result shown; [ ] = another dose, or the depositor's remark. Calls follow the shape of the dose curve; as a rule, active = well fitted curve in the direction sought with a large enough effect; inconclusive = small, poorly fitted or top-dose-only effect, or another doubt; inactive = no such curve, though single readings can be large; an effect the other way counts as inactive or inconclusive. Potency is read from the fitted curve at half-maximal effect.

SMILES	SMN2 splice enh	FLuc modulator	Rab9 prom act	ELG1 genotox	NPC1 promoter act	ELG1 repair inh
COCCNC(=O)CN(C(=O)CCC(=O)Nc1ccccn1)c1ccc(C)c(C)c1	.	-2%	0%	-4%	3%	6%
COc1ccc(-c2cc3nc(C)cc(-c4ccc(OC)cc4)n3n2)cc1	.	?	-1%	3%	1%	1%
Cc1ccc(C(=O)NCC(c2cccs2)S(=O)(=O)c2cccs2)cc1 (stereo unspecified)	.	4%	.	.	.	.
C[C@H](CO)N1C[C@H](C)[C@@H](CN(C)C(=O)Nc2ccc3c(c2)OCO3)Oc2c(NC(=O)Nc3ccccc3)cccc2C1=O	.	.	.	-5%	.	6.5µM*
CCN(CCn1cccn1)C(=O)c1cc(COc2ccc(F)cc2Cl)on1	-7%	?	-3%	0%	-1%	0%
CCOc1ccc(NC(=O)c2ccccc2OCC(=O)c2ccc(C)cc2)cc1	14%	5.4µM*	5%	18%	2%	10%
CCOC(=O)CN(C(=O)CN1CCC(n2nnc3cc(C)ccc32)CC1)c1ccccc1	-4%	0%	-1%	-4%	-4%	?
COC(=O)C(C)N1C(=O)S/C(=C\c2ccc(-c3ccc(C(=O)O)cc3C)o2)C1=O (stereo unspecified)	.	17µM*	2.2µM*	?	2.8µM*	?
O=C(c1ccccc1)c1ccc2nc(N3CCN(C(=O)c4ccco4)CC3)c3nncn3c2c1	-11%	-12%	2%	-13%	-2%	21µM*
CC(=O)N(Cc1cccs1)Cc1cc2ccc(C)c(C)c2nc1Cl	-15%	-11%	11%	-8%	4%	12µM*
O=c1cc(-c2ccc([N+](=O)[O-])cc2)nc2cc(-c3ccc(F)cc3)[nH]n12	19%	?	-3%	-1%	-4%	-1%
COc1cc(C2Nc3ccccc3C(=O)N2c2ccccc2)ccc1O (stereo unspecified)	13%	-8%	29%	?	27%	?
O=C(CC1N=C(Cc2ccccc2)NNC1=O)N/N=C/c1ccc([N+](=O)[O-])cc1 (stereo unspecified)	-11%	-1%	4%	-1%	0%	-13%
O=C1c2ccccc2-c2nnc(-c3ccc(O)cc3)cc21	6.3µM*	0.54µM*	0.5µM*	?	0.63µM*	?
CCSc1nc2sc3c(c2c(=O)n1-c1ccc(C)cc1)CCCC3	-5%	-12%	.	.	.	.
Cc1occc1C(=O)Nc1cccc2ccccc12	3.2µM*	2.7µM*	1.6µM*	5.8µM*	2µM*	?
O=C(/C=C/c1ccco1)NC(=S)Nc1ccccc1O	?	?	4µM*	13%	?	?
CCOC(=O)c1c(NC(=O)c2ccco2)sc2c1CCCCC2	26%	17µM*	-7%	-1%	9%	-1%
CCCCCNC(=O)CCn1c(=O)[nH]c2ccccc2c1=O	.	-4%	.	.	.	.
CCCS/C(N)=N/N=C/c1ccccc1O	11µM*	9.5µM*	2.5µM*	3.2µM*	2.8µM*	?
COc1ccccc1C(=O)NCC(=O)OCc1csc(-c2ccccc2)n1	?	-14%	11%	6%	1%	?
COc1ccc(CC(=O)NNC(=O)COc2ccc(Cl)cc2C)cc1S(=O)(=O)N1CCOCC1	.	0%	-1%	-3%	-1%	?
COCCCn1nnnc1SCC(=O)Nc1ccc2c(c1)OCCO2	.	-9%	-1%	3%	-1%	21%
CCOC(=O)Cc1csc(NC(=O)CCCc2ccccc2)n1	.	-22%	9%	-9%	-5%	2%
CCc1ccc(C(=O)Cc2cc3cccc(OC)c3oc2=O)cc1	.	15µM*	?	13%	?	0%
SMILES	SMN2 splice enh	FLuc modulator	Rab9 prom act	ELG1 genotox	NPC1 promoter act	ELG1 repair inh
CN(C)c1ccc(C(=S)Nc2ccccc2)cc1	26%	1.5µM*	1µM*	?	2.8µM*	?
COc1ccc(N=Cc2nc(-c3ccccc3)oc2OC(=O)c2ccccc2)cc1	119%	11µM*	?	?	27%	?
Cc1ccc(NC(=O)C(C)Sc2nc(-c3ccccc3)c(C#N)c(=O)[nH]2)c(C)c1 (stereo unspecified)	.	12µM*	.	.	.	.
CCOC(=O)Cc1c(C)nc2c(-c3cccc(Br)c3)c[nH]n2c1=O	-88%	21µM*	1%	-11%	2%	16µM*
CN(C)CCn1c2c(c(SCC(=O)Nc3ccc4c(c3)OCCO4)nc1=O)CCCC2	.	3%	-5%	2%	-2%	15%
Nc1ccccc1-c1nc2ccccc2s1	?	11µM*	4µM*	?	?	?
CCCCNc1cnn(-c2ccccc2)c(=O)c1Cl	?	-17%	?	?	22%	?
O=C(Cn1nnc(-c2ccccc2)n1)N/N=C/c1ccco1	-6%	3%	1%	0%	-6%	5%
NC(=O)CSc1nc2scc(-c3ccc(Cl)cc3)c2c(=O)n1Cc1ccccc1	.	0%	-2%	2%	-4%	16µM*
c1ccc(-c2ccc(-c3nccc4ccccc34)[nH]2)cc1	.	0.15µM*	1µM*	?	?	?
CN(C)/C=C/C(=O)c1nn(-c2ccc(F)cc2)ccc1=O	.	7%	17%	-2%	-1%	3%
O=C(NCc1ccccn1)c1ccc(-c2ccccc2)cc1	.	12µM*	?	?	?	?
CC(C)Cc1cc(C(=O)N(C)C2CCCN(Cc3ccccc3F)C2)n(C)n1 (stereo unspecified)	.	2%	-2%	-4%	2%	-15%
COC(=O)C1CCN(c2ccc(Cl)nn2)CC1	10%	4%	-27%	0%	0%	4%
Cc1ccc(Nc2ncnc3sc(C)c(C)c23)cc1C	?	?	0%	?	3%	?
O=C(Cn1ncn2c(cc3sccc32)c1=O)NCCc1ccccc1	5%	-6%	.	.	.	.
